These results are taken from the antibiotic and cytotoxicity screens of Wong et al. (2023).

The structures appear in SMILES notation. Hit rate of the full screen: of about 39,000 compounds, about 3,300 (8.5%) were called active. Shown is part of a subset that was picked to be rich in actives.

The subject of the test is HepG2. As to the kind of experiment: cytotoxicity call (relative viability < 0.9). The note with it: 10 µM.
On to `C[C@H](CO)N1C[C@H](C)[C@@H](CN(C)C(=O)Nc2ccc(F)cc2)OCCCC[C@H](C)Oc2ccc(NC(=O)Nc3ccccc3)cc2C1=O`, for which the cytotoxicity call is “inactive”. In the case of `O=C(O)c1ccnc(C(=O)O)c1` it was “inactive”; in that of `O=C(Cn1cc([N+](=O)[O-])cn1)n1cccn1`, “inactive”. In the case of `CC(C)CC#Cc1ccc2c(c1)O[C@@H](CN(C)S(=O)(=O)c1cccc(F)c1)[C@H](C)CN([C@@H](C)CO)S2(=O)=O` it was “inactive”. In the case of `C[C@@H]1CN([C@@H](C)CO)S(=O)(=O)c2ccc(C#Cc3ccncc3)cc2O[C@@H]1CN(C)C(=O)C1CCOCC1` it was “active”; in that of `C[C@H]1CN([C@@H](C)CO)C(=O)c2cccc(NC(=O)Nc3cccc4ccccc34)c2O[C@@H]1CN(C)C(=O)Nc1ccccc1`, “inactive”. Take `COc1ccc(S(=O)(=O)N(C)C[C@@H]2OCCCC[C@H](C)Oc3ccc(NS(=O)(=O)c4ccc(Cl)cc4)cc3C(=O)N([C@H](C)CO)C[C@@H]2C)cc1`: the cytotoxicity call is “active”. With `O=c1[nH]nc(Br)c(=O)[nH]1`, the cytotoxicity call is “inactive”.

With `C[C@@H]1CN([C@H](C)CO)C(=O)c2cc(NC(=O)CCC(F)(F)F)ccc2O[C@@H](C)CCCCO[C@@H]1CN(C)CC1CCCCC1`, the cytotoxicity call was “inactive”. In the case of `C[C@H](CO)N1C[C@H](C)[C@@H](CN(C)S(=O)(=O)c2cn(C)cn2)Oc2c(NC(=O)Cc3ccccc3)cccc2C1=O`, the cytotoxicity call was “inactive”. In the case of `O=C(CCCCCCC(=O)Nc1ccccc1O)N/N=C/[C@H](O)[C@@H](O)[C@H](O[C@@H]1O[C@H](CO)[C@H](O)[C@H](O)[C@H]1O)[C@H](O)CO` it was “inactive”; in that of `C[C@@]1(O)N(CC(=O)O)C(=O)OC12CCCCC2`, “inactive”. In the case of `CC(=O)NCCCC[C@@H]1NC(=O)[C@@H]2C[C@H](C(=O)NCCCCCN)[C@H](c3ccc(O)cc3)N2C1=O` it was “inactive”; in that of `C[C@@H]1CN([C@H](C)CO)C(=O)c2cccc(NC(=O)c3ccc(-c4nccs4)cc3)c2O[C@@H]1CN(C)C(=O)Nc1cccc2ccccc12`, “inactive”. As to `C[C@H](CO)N1C[C@H](C)[C@@H](CN(C)CC2CCCCC2)Oc2c(NC(=O)Cn3cnnn3)cccc2C1=O`, the cytotoxicity call is “inactive”. In the case of `C[C@@H]1CN([C@@H](C)CO)C(=O)c2c(c3ccccc3n2C)-c2ccccc2CO[C@H]1CN(C)Cc1ccccc1` it was “active”; in that of `COc1ccc(C(C)(C)N)cc1OC`, “inactive”. The result for `COCC(=O)Nc1ccc2c(c1)C(=O)N(C)C[C@@H](OC)[C@H](C)CN(C(=O)Nc1ccccc1F)[C@H](C)CO2` reads “inactive”; that for `Cc1ccc(S(=O)(=O)Nc2ccc3c(c2)C(=O)N([C@H](C)CO)C[C@H](C)[C@@H](CN(C)C(=O)Nc2cccc4ccccc24)OCCCC[C@@H](C)O3)cc1`, “inactive”; that for `O=C1OC(CN2CCOCC2)CN1N=Cc1ccc([N+](=O)[O-])o1` (stereo unspecified), “active”. As to `C[C@H]1CN([C@@H](C)CO)C(=O)Cc2cc(NS(=O)(=O)c3ccc(Cl)cc3)ccc2O[C@@H]1CN(C)C`, the cytotoxicity call was “active”. The result for `Cc1cc(C(=O)Nc2cccc3c2O[C@@H](CN(C)C(=O)NC(C)C)[C@H](C)CN([C@H](C)CO)C3=O)n(C)n1` reads “inactive”. The result for `COc1ccc(NC(=O)Nc2cccc3c2O[C@@H](CN(C)C(=O)Nc2cccc4ccccc24)[C@H](C)CN([C@H](C)CO)C3=O)cc1` reads “inactive”.

In the case of `C[C@@H]1CN([C@H](C)CO)C(=O)Cc2cc(NC(=O)Nc3ccc4c(c3)OCO4)ccc2O[C@H]1CN(C)Cc1ccc(C(F)(F)F)cc1`, the cytotoxicity call was “active”.

With `C[C@@H]1CN([C@H](C)CO)C(=O)c2cccc(NC(=O)Nc3ccc(C(F)(F)F)cc3)c2O[C@@H]1CN(C)S(=O)(=O)c1ccc(Cl)cc1`, the cytotoxicity call was “inactive”.

As to `C[C@H]1CCCCO[C@H](CN(C)C(=O)NC2CCCCC2)[C@@H](C)CN([C@@H](C)CO)C(=O)c2cc(NS(=O)(=O)c3ccccc3)ccc2O1`, the cytotoxicity call was “inactive”. On to `Cc1noc(C)c1NC(=O)N(C)C[C@@H]1Oc2ccc(NC(=O)Nc3ccc(C(F)(F)F)cc3)cc2CC(=O)N([C@@H](C)CO)C[C@@H]1C`, for which the cytotoxicity call was “inactive”. The result for `C[C@@H]1CCCCO[C@@H](CN(C)C(=O)Nc2cccc3ccccc23)[C@@H](C)CN([C@H](C)CO)C(=O)c2cc(NC(=O)C3CCCCC3)ccc2O1` reads “inactive”; that for `C[C@H](CO)N1C[C@H](C)[C@H](CN(C)Cc2ccccc2)Oc2ccc(NC(=O)CCCCCC(=O)Nc3ccccc3N)cc2C1=O`, “inactive”. For `Cc1noc(C)c1NC(=O)N(C)C[C@H]1Oc2ccc(NS(C)(=O)=O)cc2C(=O)N([C@@H](C)CO)C[C@H]1C`, the cytotoxicity call was “inactive”. Regarding `O=C(O)c1n[nH]c2c1C[C@H]1C[C@@H]21`, the cytotoxicity call was “inactive”. In the case of `Cc1ccccc1N1CCN(S(=O)(=O)C[C@]23CC[C@H](C[C@@H]2NC(=O)[C@@H](N)CCS(C)(=O)=O)C3(C)C)CC1`, the cytotoxicity call is “inactive”.

Regarding `COCCOC(=O)N1C(=O)[C@@]2(c3ccccc31)[C@H](C(=O)Nc1nc3ccccc3s1)[C@H]1C(=O)O[C@H](c3ccccc3)[C@H](c3ccccc3)N1[C@@H]2c1ccccc1OCCO`, the cytotoxicity call is “inactive”. The result for `COc1ccc2c(c1)OC1c3ccc(OC)cc3OCC21` (stereo unspecified) reads “inactive”; that for `O=C(C[C@@H]1CC[C@H]2[C@@H](COC[C@@H](O)CN2C(=O)Nc2ccc(Cl)cc2)O1)NC1Cc2ccccc2C1`, “inactive”; that for `C[C@@H]1CN([C@@H](C)CO)S(=O)(=O)c2ccc(C#Cc3ccncc3)cc2O[C@H]1CN(C)C(=O)C1CCOCC1`, “active”. For `O=C1N[C@H]2[C@@H]1[C@@H]1C=C[C@H]2C1`, the cytotoxicity call was “inactive”. Turning to `Cc1ccccc1NC(=N)N=C(N)N`, the cytotoxicity call was “active”. In the case of `C[C@@H]1CN([C@@H](C)CO)C(=O)c2cccc(NC(=O)Nc3ccc4c(c3)OCO4)c2O[C@@H]1CN(C)Cc1ccc(-c2ccccc2)cc1` it was “active”. In the case of `O=C(CCCCCNC(=O)OCc1ccc(CO[C@H]2C[C@@H](c3ccc(C(F)(F)F)cc3)C=C(C(=O)N3CCN(Cc4ccccc4)CC3)O2)cc1)NO` it was “inactive”; in that of `CN(C)C(=O)[C@@H]1[C@@H](CO)[C@@H]2Cn3c(ccc(C4=CCCC4)c3=O)[C@H]1N2S(=O)(=O)c1cn(C)cn1`, “inactive”; in that of `C[C@@H]1CN([C@H](C)CO)C(=O)c2cc(C3=CCCCC3)cnc2O[C@@H]1CN(C)C(=O)CN1CCOCC1`, “inactive”. Consider `C[C@@H]1CCCCO[C@@H](CN(C)S(=O)(=O)c2cn(C)cn2)[C@@H](C)CN([C@H](C)CO)C(=O)c2cc(NC(=O)c3ccncc3)ccc2O1`, for which the cytotoxicity call is “inactive”.

In the case of `COc1ccc(S(=O)(=O)N(C)C[C@H]2Oc3ccc(NS(=O)(=O)c4ccccc4)cc3CC(=O)N([C@H](C)CO)C[C@H]2C)cc1`, the cytotoxicity call was “inactive”. For `C[C@@H]1CN([C@@H](C)CO)C(=O)c2cccc(NC(=O)c3ccncc3)c2O[C@H]1CN(C)S(=O)(=O)c1cccs1`, the cytotoxicity call was “inactive”. The result for `C[C@H](CO)N1C[C@H](C)[C@@H](CN(C)S(=O)(=O)c2ccccc2)OCCCC[C@H](C)Oc2ccc(NC(=O)Nc3ccc(C(F)(F)F)cc3)cc2C1=O` reads “inactive”; that for `C[C@@H]1CCCCO[C@H](CN(C)C(=O)Nc2ccc(F)cc2)[C@H](C)CN([C@@H](C)CO)C(=O)c2cc(NC(=O)c3ccncc3)ccc2O1`, “inactive”.

As to `C[C@@H]1CCCCO[C@H](CN(C)C(=O)Nc2ccc3c(c2)OCO3)[C@@H](C)CN([C@H](C)CO)C(=O)c2cc(NC(=O)c3ccccc3)ccc2O1`, the cytotoxicity call is “inactive”. `CN(C)Cc1cn(CC[C@H]2CC[C@@H](NS(=O)(=O)c3ccccc3)[C@H](CO)O2)nn1`: the cytotoxicity call was “inactive”.

On to `C[C@H]1CN([C@@H](C)CO)C(=O)Cc2cc(NS(=O)(=O)c3ccccc3)ccc2O[C@H]1CN(C)Cc1ccc(Cl)c(Cl)c1`, for which the cytotoxicity call was “inactive”. The result for `C[C@@H]1CN([C@H](C)CO)C(=O)c2cc(NC(=O)C3CCCCC3)ccc2O[C@@H](C)CCCCO[C@H]1CN(C)C(=O)Nc1cccc2ccccc12` reads “inactive”. In the case of `C[C@@H]1CN([C@H](C)CO)C(=O)c2c(c3ccccc3n2C)-c2ccccc2CO[C@H]1CN(C)C(=O)c1cc(Cl)cc(Cl)c1` it was “inactive”. In the case of `CCN(CC)CCNC(=O)c1c(C)[nH]c(/C=C2/C(=O)Nc3ccc(-c4csc(-c5ccccc5)n4)cc32)c1C` it was “active”.

For `CC(C)NC(=O)N(C)C[C@@H]1Oc2ccc(NC(=O)NC3CCCCC3)cc2CC(=O)N([C@H](C)CO)C[C@H]1C`, the cytotoxicity call is “inactive”. The result for `CC(C)NC(=O)Nc1ccc2c(c1)C(=O)N([C@@H](C)CO)C[C@H](C)[C@@H](CN(C)C(=O)Nc1ccc(F)cc1)OCCCC[C@H](C)O2` reads “inactive”; that for `COc1ccc(NC(=O)N(C)C[C@H]2Oc3ccc(NS(=O)(=O)c4cn(C)cn4)cc3CC(=O)N([C@H](C)CO)C[C@@H]2C)cc1`, “inactive”; that for `COCC#Cc1cnc2c(c1)C(=O)N([C@H](C)CO)C[C@@H](C)[C@@H](CN(C)C(=O)CCN1CCCCC1)O2`, “inactive”. In the case of `C[C@H]1CCCCO[C@H](CN(C)S(=O)(=O)c2ccccc2)[C@@H](C)CN([C@@H](C)CO)C(=O)c2cc(NC(=O)Nc3ccc(F)cc3)ccc2O1` it was “active”; in that of `C[C@@H]1CN([C@H](C)CO)C(=O)c2cc(NS(=O)(=O)c3ccc(Cl)cc3)ccc2O[C@@H]1CN(C)Cc1ccc(Cl)c(Cl)c1`, “active”; in that of `C[C@H](CO)N1C[C@H](C)[C@@H](CN(C)Cc2ccc(-c3ccccc3)cc2)Oc2ccc(NS(=O)(=O)c3ccccc3)cc2CC1=O`, “inactive”.

Turning to `C[C@@H]1CN([C@H](C)CO)C(=O)c2cc(NS(=O)(=O)c3ccccc3)ccc2O[C@@H](C)CCCCO[C@@H]1CN(C)S(C)(=O)=O`, the cytotoxicity call is “inactive”. In the case of `O=C(C[C@@H]1CC[C@H]2[C@@H](COC[C@@H](O)CN2S(=O)(=O)c2cccc(Cl)c2)O1)NCc1ccc2c(c1)OCO2` it was “inactive”; in that of `Cc1ccc(S(=O)(=O)Nc2ccc3c(c2)C(=O)N([C@H](C)CO)C[C@H](C)[C@@H](CN(C)Cc2ccc(Cl)c(Cl)c2)OCCCC[C@H](C)O3)cc1`, “inactive”. `CO[C@H]1O[C@H](COC(=O)NCCCCCC(=O)NO)[C@@H](OC(=O)c2ccccc2)[C@H](OC(=O)Nc2ccccc2-c2ccccc2)[C@@H]1OC(=O)Nc1ccccc1-c1ccccc1`: the cytotoxicity call is “active”. In the case of `Nc1nc(=O)c2nc(CNc3ccc(C(=O)NC(CCC(=O)O)C(=O)O)cc3)cnc2[nH]1` (stereo unspecified) it was “inactive”. Regarding `O=C(COc1ccc(S(=O)(=O)N2CCOCC2)cc1)N1CCOCC1`, the cytotoxicity call is “inactive”. As to `C[C@@H]1CCCCO[C@H](CN(C)Cc2ccccc2)[C@H](C)CN([C@@H](C)CO)C(=O)c2cc(NC(=O)Nc3ccc(C(F)(F)F)cc3)ccc2O1`, the cytotoxicity call was “active”. As to `C[C@@H]1CCCCO[C@H](CN(C)C(=O)C2CCCCC2)[C@@H](C)CN([C@H](C)CO)C(=O)c2cc(NC(=O)C3CCCCC3)ccc2O1`, the cytotoxicity call was “inactive”. Regarding `C[C@H]1CN([C@@H](C)CO)C(=O)c2cc(C#Cc3cccnc3)cnc2O[C@@H]1CN(C)Cc1ccc(F)cc1`, the cytotoxicity call is “inactive”. Consider `CC(=O)c1ccc2c(c1)N(CCCN(C)C)c1ccccc1S2.O=C(O)C=CC(=O)O`, for which the cytotoxicity call is “inactive”. Regarding `COc1ccc(Br)cc1S(=O)(=O)NC(=O)/C=C/c1ccccc1Cc1ccc2ccccc2c1`, the cytotoxicity call was “inactive”.
